Results on 14 molecules are retold here after PubChem BioAssay (NCATS).

The structures appear in SMILES notation. Records with an inconclusive call do not appear. A number with no mark means an inactive call. The source made the active and inactive calls. Calls follow the shape of the dose curve; as a rule, active = well fitted curve in the direction sought with a large enough effect; inconclusive = small, poorly fitted or top-dose-only effect, or another doubt; inactive = no such curve, though single readings can be large; an effect the other way counts as inactive or inconclusive.

A short description of assay [1]: qHTS of pediatric cancer cell lines to identify multiple opportunities for drug repurposing: Confirmatory screen for A673 cells (AID 1347110).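 Also: cells exposed to compound for 48 h before the viability read; nearly all actives have a fitted effect of over 65% in size.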 In short, it runs like this:
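Forty-eight-hour viability assay. Follow-up compounds ran at 11-point dilutions; positive control bortezomib at 2.3 uM final, neutral control DMSO.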

Assay [2] is described as follows: qHTS of pediatric cancer cell lines to identify multiple opportunities for drug repurposing: Confirmatory screen for SK-N-MC cells (AID 1347111).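 Also: cells exposed to compound for 48 h before the readout; nearly all actives have a fitted effect of over 70% in size.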 Put shortly:
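Seed 500-1,000 cells/well; rest 5 h at 37 degrees C. Pin-transfer compounds, 11-point titration. Incubate 48 h. Add CellTiter-Glo, 15 min RT, read luminescence.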
(In general: Quantitative high-throughput screening tests each substance at several concentrations.)

Assay [3] can be described thus: qHTS of pediatric cancer cell lines to identify multiple opportunities for drug repurposing: Confirmatory screen for TC32 cells (AID 1347118).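 Also: cells exposed to compound for 48 h before the read; nearly all actives have a fitted effect of over 65% in size.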 Put shortly: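 qHTS, TC32, 48 h drug treatment, CellTiter-Glo luminescence as a proxy for metabolically active cells; primary top concentration 46 µM (MIPE 11-pt, NPC 8-pt); confirmatory 11-pt.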
Assay [4] can be described thus: qHTS of pediatric cancer cell lines to identify multiple opportunities for drug repurposing: Confirmatory screen for control Hh wild type fibroblast cells (AID 1347121). Also: nearly all actives have a fitted effect of over 70% in size. In short, it runs like this: (§1)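 Cells (500-1,000/well) rested 5 h, then received compounds for 48 h; metabolically active cells were measured by CellTiter-Glo luminescence. Final concentrations spanned up to 46 µM (MIPE, 11-point) or 0.59 nM-46 µM (NPC, 8-point) in primary screens, 11-point in follow-ups.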

The nature of assay [5]: qHTS of pediatric cancer cell lines to identify multiple opportunities for drug repurposing: Confirmatory screen for Rh41 cells (AID 1347123).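 Also: 48 h compound exposure; nearly all actives have a fitted effect of over 60% in size.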 Put shortly:
as §1

Assay [6] in a line: qHTS of pediatric cancer cell lines to identify multiple opportunities for drug repurposing: Confirmatory screen for OHS-50 cells (AID 1347128).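 Also: compound exposure lasted 48 h at 37 degrees C; nearly all actives have a fitted effect of over 55% in size.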 In short, it runs like this:
as §1

A short description of assay [7]: qHTS of pediatric cancer cell lines to identify multiple opportunities for drug repurposing: Confirmatory screen for SK-N-SH cells (AID 1347129).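 Also: cells exposed to compound for 48 h before viability read; nearly all actives have a fitted effect of over 60% in size.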 Put shortly:
as §1

Assay [8] can be described thus: qHTS of pediatric cancer cell lines to identify multiple opportunities for drug repurposing: Confirmatory screen for BT-12 cells (AID 1347112).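 Also: viability read after 48 h of compound exposure; nearly all actives have a fitted effect of over 55% in size.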 In short, it runs like this:
as §1

Assay [9] can be described thus: qHTS of pediatric cancer cell lines to identify multiple opportunities for drug repurposing: Confirmatory screen for DAOY cells (AID 1347114). Also: nearly all actives have a fitted effect of over 65% in size. In short, it runs like this:
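Viability measured as metabolically active cells via CellTiter-Glo luminescence following 48 hours of compound exposure, 11-point dilutions in confirmatory testing. 500-1,000 cells/well plated 5 hours before dosing; controls were DMSO and 2.3 µM bortezomib.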

Assay [10] can be described thus: qHTS of pediatric cancer cell lines to identify multiple opportunities for drug repurposing: Confirmatory screen for U-2 OS cells (AID 1347122). Also: nearly all actives have a fitted effect of over 65% in size. In short, it runs like this:
as §1

A short description of assay [11]: qHTS of pediatric cancer cell lines to identify multiple opportunities for drug repurposing: Confirmatory screen for Rh18 cells (AID 1347125). Also: nearly all actives have a fitted effect of over 55% in size. In short, it runs like this: as §1
The nature of assay [12]: qHTS of pediatric cancer cell lines to identify multiple opportunities for drug repurposing: Confirmatory screen for Rh30 cells (AID 1347126). Also: nearly all actives have a fitted effect of over 55% in size. In short, it runs like this: as §1
A short description of assay [13]: qHTS of pediatric cancer cell lines to identify multiple opportunities for drug repurposing: Confirmatory screen for Saos-2 cells (AID 1347127). Also: nearly all actives have a fitted effect of over 60% in size. In short, it runs like this:
as §1

The nature of assay [14]: qHTS of pediatric cancer cell lines to identify multiple opportunities for drug repurposing: Confirmatory screen for NB1643 cells (AID 1347109). Also: nearly all actives have a fitted effect of over 45% in size. In short, it runs like this: as §1
The nature of assay [15]: qHTS of pediatric cancer cell lines to identify multiple opportunities for drug repurposing: Confirmatory screen for NB-EBc1 cells (AID 1347115).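 Also: cells exposed to compound for 48 h before the viability read; nearly all actives have a fitted effect of over 45% in size.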 In short, it runs like this:
as §1

Assay [16] can be described thus: qHTS of pediatric cancer cell lines to identify multiple opportunities for drug repurposing: Confirmatory screen for MG 63 (6-TG R) cells (AID 1347119). Also: nearly all actives have a fitted effect of over 55% in size. Put shortly: as §1
Assay [17] in a line: qHTS of pediatric cancer cell lines to identify multiple opportunities for drug repurposing: Confirmatory screen for RD cells (AID 1347124). In short, it runs like this:
as §1

Assay [18] is described as follows: qHTS of pediatric cancer cell lines to identify multiple opportunities for drug repurposing: Confirmatory screen for LAN-5 cells (AID 1347113). Also: nearly all actives have a fitted effect of over 65% in size. Put shortly:
as §1

A short description of assay [19]: qHTS of pediatric cancer cell lines to identify multiple opportunities for drug repurposing: Confirmatory screen for BT-37 cells (AID 1347117). Also: nearly all actives have a fitted effect of over 55% in size. Put shortly: as §1
Potency is read from the fitted curve at half-maximal effect.

Consider `CN(C(Cc1ccc(OS(=O)(=O)c2cccc3cnccc23)cc1)C(=O)N1CCN(c2ccccc2)CC1)S(=O)(=O)c1cccc2cnccc12` (stereo not drawn), for which the Potency result in assay [1], in assay [4] and in [7] was “inactive” in each case. Moreover, the Potency is 2.93 µM (active) in assay [2], 3.69 µM (active) in assay [3], 5.22 µM (active) in [5] and 5.22 µM (active) in assay [6].
Take `CC1=C[C@@H]2[C@@H]([C@@H](O)C[C@@]3(C)[C@H]2C[C@@H](C)[C@]3(O)C(=O)CO)[C@@]2(C)Cc3cnn(-c4ccccc4)c3C=C12`: the Potency in [1] is 23.3 µM (active); in assay [2] it was 9.27 µM (active); in assay [3], 10.4 µM (active); in [5] it was 23.3 µM (active). For the same molecule, the Potency result in assay [8], in [9], in assay [4], in assay [10], in assay [11] and in [12] was “inactive” throughout. Moreover, the Potency entry in assay [13] is “inactive”.
With `Cc1c(C(=O)Nc2ccc(N3C[C@@H](C)O[C@@H](C)C3)nc2)cccc1-c1ccc(OC(F)(F)F)cc1`, the Potency result in assay [14], in [15], in [4], in [17], in assay [11] and in assay [7] was “inactive” throughout. Also, the values for the Potency in [16], in assay [10] and in assay [5] were 10.4 µM (active), 18.5 µM (active) and 16.5 µM (active), respectively.
Turning to `C[C@H](c1ccc(F)cc1CCCC(=O)O)N(c1cc(F)ccc1F)S(=O)(=O)c1ccc(Cl)cc1`, the Potency entry in assay [1], in assay [8], in assay [18], in [15], in assay [19] and in assay [16] was “inactive” in each case. Besides, the Potency entry in assay [4], in [10], in [5], in assay [12], in [13] and in assay [7] was “inactive” throughout.
On to `Cc1cccc(-c2[nH]c(C(C)(C)C)nc2-c2ccc3c(c2)OCO3)n1`, for which the Potency in [1] was 13.1 µM (active); in assay [2] it was 7.37 µM (active); in assay [8], 11.7 µM (active); in assay [18], 2.61 µM (active); in assay [19] it was 8.27 µM (active); in assay [3], 7.37 µM (active). In assay [4], the Potency was 8.27 µM (active). The Potency result in assay [11] is “inactive”.
On to `CCC(=O)OCC(=O)[C@@]1(OC(=O)CC)[C@@H](C)C[C@@H]2[C@H]3CCC4=CC(=O)C=C[C@]4(C)[C@@]3(F)[C@@H](O)C[C@@]21C`, for which the Potency entry in assay [14], in [2], in [8], in assay [19], in [16] and in assay [4] was “inactive” throughout. Besides, the Potency result in assay [10], in [17], in [11], in assay [12], in [13] and in assay [6] was “inactive” throughout. Moreover, the values for the Potency in assay [5] and in assay [7] were 14.7 µM (active) and 20.9 µM (active), respectively.
In the case of `CCC[C@H](Nc1nc(-c2ccc(NC(=O)NCC)c(OC)c2)ncc1C)c1cccnc1`, the Potency was 0.165 µM (active) in [14]; 0.233 µM (active) in [1]; 0.329 µM (active) in [15]; 0.329 µM (active) in [19]; 0.117 µM (active) in [3]; 0.233 µM (active) in [10]. Moreover, the Potency in assay [17] was 0.147 µM (active); in assay [13], 0.208 µM (active); in assay [6], 0.329 µM (active). The Potency entry in assay [4], in assay [11] and in [7] was “inactive” each time.
For `CON(C)C(=O)N1N=C(c2cc(F)ccc2F)S[C@]1(CCCN)c1ccccc1`, the Potency in assay [1] is 0.0104 µM (active); in [2] it was 0.0093 µM (active); in assay [19], 0.0074 µM (active); in [3], 0.0117 µM (active); in assay [16], 0.0208 µM (active); in assay [10], 0.0465 µM (active). In addition, the Potency in assay [5] is 0.0185 µM (active); in assay [17], 0.0465 µM (active); in assay [13], 0.0059 µM (active); in assay [6], 0.0052 µM (active). Moreover, the Potency entry in assay [4] and in [12] was “inactive” throughout.
In the case of `COC1CCC(C(=O)c2ccc3nc4c(cc3c2)CCCO4)CC1` (stereo not drawn), the Potency entry in [14], in assay [2], in assay [8], in assay [15], in assay [19] and in [4] was “inactive” throughout. The Potency result in assay [17], in assay [11], in assay [13], in assay [6] and in [7] was “inactive” each time.
`CC(C)n1c(C=C[C@H](O)C[C@H](O)CC(=O)O)c(-c2ccc(F)cc2)c2ccccc21`: the Potency in assay [1] was 4.65 µM (active); in assay [2] it was 23.3 µM (active); in assay [19] it was 14.7 µM (active); in assay [3] it was 16.5 µM (active); in assay [16], 3.29 µM (active); in assay [10] it was 3.69 µM (active). The Potency in assay [5] is 20.8 µM (active); in assay [17] it was 10.4 µM (active); in assay [11], 8.27 µM (active); in assay [13], 1.04 µM (active); in [6], 10.4 µM (active); in [7] it was 4.18 µM (active). The Potency result in [18] was “inactive”.
Turning to `CC(C)CN(C[C@H](O)[C@H](Cc1ccccc1)NC(=O)O[C@H]1CCOC1)S(=O)(=O)c1ccc(N)cc1`, the Potency result in assay [14], in [8], in assay [19], in [4], in assay [10] and in assay [5] was “inactive” each time. Moreover, the Potency result in assay [17], in assay [11], in assay [12], in assay [13], in assay [6] and in assay [7] was “inactive” each time. The Potency in [16] is 8.27 µM (active).
For the molecule `Cc1ccc(C(=O)N(CCCN)[C@@H](c2nc3cc(Cl)ccc3c(=O)n2Cc2ccccc2)C(C)C)cc1`, the Potency in assay [1] is 0.0076 µM (active); in assay [2], 0.024 µM (active); in assay [8] it was 0.759 µM (active); in assay [19], 0.0537 µM (active); in assay [3], 0.0479 µM (active); in assay [16], 0.0759 µM (active). The Potency in assay [10] is 0.0603 µM (active); in assay [5], 0.024 µM (active); in assay [17], 2.4 µM (active); in [12], 38 µM (active); in [13], 0.0676 µM (active); in [7], 12.1 µM (active). In addition, the Potency result in assay [4] and in assay [11] was “inactive” each time.
Take `CC[C@H](NC(=O)[C@H](C)NC)C(=O)N1C[C@@H](O)C[C@H]1Cc1c(-c2[nH]c3cc(F)ccc3c2C[C@H]2C[C@H](O)CN2C(=O)[C@H](CC)NC(=O)[C@H](C)NC)[nH]c2cc(F)ccc12`: the Potency in assay [1] is 7.37 µM (active); in [8], 18.5 µM (active); in assay [9], 5.22 µM (active); in assay [3], 2.93 µM (active); in [13], 5.22 µM (active). Also, the Potency entry in assay [15], in assay [4], in [17], in assay [12] and in assay [7] was “inactive” each time.
Regarding `CO[C@H]1/C=C\O[C@@]2(C)Oc3c(C)c(O)c4c(O)c(c(C=NN5CCN(C6CCCC6)CC5)c(O)c4c3C2=O)NC(=O)C(C)=CC=C[C@H](C)[C@H](O)[C@@H](C)[C@@H](O)[C@@H](C)[C@H](OC(C)=O)[C@H]1C`, the Potency was 23.3 µM (active) in assay [14]; 20.8 µM (active) in assay [2]; 26.1 µM (active) in assay [19]; 20.8 µM (active) in [3]; 20.8 µM (active) in [5]; 20.8 µM (active) in assay [13]. Also, the Potency result in [16], in [4], in assay [10], in assay [17], in assay [11] and in assay [7] was “inactive” throughout.
